# Assay results taken from PubChem BioAssay (NCI).
# About 83,000 compounds went through this panel and 20% of them were active in at least one assay; those are over-represented in the sample as a whole.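 How to read the values: 0–100, growth inhibition (40 = 60% inhibited); 0, no net growth; -100 to 0, cell death (-40 = 40% of starting cells died; -100 = all dead).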 A number with no mark means an inactive call. The source made the active and inactive calls. How the source made its calls: active means growth percent below 10; inactive means the rest.
# Experiments:
# Assay in all cases: NCI-60 one-dose screen, 48 h (100 = growth as untreated, 0 = no growth, -100 = all killed)
# NCI-H23 lung = conditions: 10 µM unless noted
# NCI-H460 lung = conditions: 10 µM unless noted
# 786-0 renal = conditions: 10 µM unless noted
# DU-145 prostate = conditions: 10 µM unless noted
# MDA-MB-231 breast = conditions: 10 µM unless noted
# SF-268 CNS = conditions: 10 µM unless noted
# SF-539 CNS = conditions: 10 µM unless noted
# UACC-257 melanoma = conditions: 10 µM unless noted
# HCT-15 colon = conditions: 10 µM
# PC-3 prostate = conditions: 10 µM unless noted
# SK-MEL-5 melanoma = conditions: 10 µM unless noted
# LOX IMVI melanoma = conditions: 10 µM unless noted
# SK-MEL-28 melanoma = conditions: 10 µM unless noted
# SN12C renal = conditions: 10 µM unless noted
# NCI/ADR-RES ovarian = conditions: 10 µM unless noted
# SW-620 colon = conditions: 10 µM unless noted
# MCF7 breast = conditions: 10 µM unless noted
# HCT-116 colon = conditions: 10 µM unless noted
# HCC-2998 colon = conditions: 10 µM unless noted
# KM12 colon = conditions: 10 µM unless noted
SMILES,growth (NCI-H23 lung),growth (NCI-H460 lung),growth (786-0 renal),growth (DU-145 prostate),growth (MDA-MB-231 breast),growth (SF-268 CNS),growth (SF-539 CNS),growth (UACC-257 melanoma),growth (HCT-15 colon),growth (PC-3 prostate),growth (SK-MEL-5 melanoma),growth (LOX IMVI melanoma),growth (SK-MEL-28 melanoma),growth (SN12C renal),growth (NCI/ADR-RES ovarian),growth (SW-620 colon),growth (MCF7 breast),growth (HCT-116 colon),growth (HCC-2998 colon),growth (KM12 colon)
O=C(O)CC(Br)C(=O)CBr (stereo not drawn),108%,108%,99.1%,111%,98.2%,106%,95.3%,102%,93.5%,98.7%,106%,86.6%,102%,107%,111%,103%,86.3%,100%,116%,111%
O=C(CF)N(O)c1ccc(/C=C/c2ccccc2)cc1,60.7%,13%,8.73% (active),1.13% (active),73.4%,42.5%,36.2%,-7.11% (active),66.6%,62.3%,77.1%,39.8%,99.9%,26.6%,44.1%,56.5%,16.5%,11.5%,25.4%,69.5%
CNC(=O)Oc1cc(C(C)C)ccc1Sc1ccc(C(C)C)cc1OC(=O)NC,76.4%,34.9%,105%,72.8%,58.4%,60.2%,56.8%,65.5%,28.6%,53.7%,33.1%,62.2%,66.3%,85.3%,54.1%,43.6%,58.8%,66.5%,104%,57.9%
NS(=O)(=O)c1nc[nH]c1[N+](=O)[O-],99.8%,106%,102%,111%,102%,103%,100%,119%,101%,86.5%,101%,101%,105%,102%,102%,107%,94.9%,104%,100%,103%
NC(=O)SCC(=O)Nc1ccc([As](=O)(O)O)cc1,86.1%,101%,82.8%,101%,90.8%,100%,83.8%,74.1%,81.5%,77.8%,102%,68.8%,101%,89.8%,86.4%,73.9%,75.3%,85.6%,82%,97.6%
c1ccc(-c2ccc3ccccc3[o+]2)cc1,84.4%,97.2%,106%,98.9%,65%,88.7%,101%,98%,107%,76.3%,88.8%,82.2%,111%,90.2%,92.5%,92%,67%,95.7%,108%,91.8%
C=CCC1(CC)C(=O)NC(=S)NC1=O,100%,111%,108%,103%,109%,101%,98.3%,105%,99.9%,96.8%,95.7%,97.2%,116%,93.4%,104%,101%,103%,108%,96.5%,101%
CC(=O)[O][Hg][CH2]C1(C)COC(C)([CH2][Hg][O]C(C)=O)CO1 (stereo not drawn),65.4%,78.1%,79%,–,42.8%,88.2%,-87.2% (active),93.6%,-94% (active),89.5%,-35.9% (active),-98.4% (active),18.3%,-87.1% (active),94.9%,-92.3% (active),-81.1% (active),-86.2% (active),4.37% (active),–
